In PubChem BioAssay AID1159580 (chemical genetic matrix, 2015):
Several values for one entry are separate records, joined by “and”; a condition that tells them apart may be missing. Identical values can stand only once. Out of some 5,500 compounds screened, about 2,000 (36%) were called active. Not shown: some 18% with an inconclusive outcome. Cut-off read from the data, not from the text of the source: active = normalized growth mostly below about 0.91 (no sharp cut-off); inconclusive = no clear call, values can overlap the other calls; inactive = mostly above about 0.92. The list shows a part of the results.

Experiment: chemical genetic growth profiling, strain panel (AID 1159580);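 note: tested at 20 µM; growth read once vehicle control cultures reached saturation at 30 °C; 1 = growth at the plate median or of vehicle wells; lower values mean less growth of the strain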
Conditions: growth OD

Measured: normalized growth

Clc1ccc(C(c2ccccc2Cl)C(Cl)Cl)cc1 (stereo not given)
active: S. cerevisiae deletion strains, locus YLR027C, strain aat2, stronger effect = lower value 0.889 | S. cerevisiae deletion strains, locus YNL071W, strain lat1, stronger effect = lower value 0.907 | S. cerevisiae deletion strains, locus YPL078C, strain atp4, stronger effect = lower value 0.889
inactive: S. cerevisiae deletion strains, locus YJR066W, strain TOR1, stronger effect = lower value 0.894 | S. cerevisiae deletion strains, locus YJR075W, strain HOC1, stronger effect = lower value 1 | S. cerevisiae deletion strains, locus YKL009W, strain mrt4, stronger effect = lower value 0.98 | S. cerevisiae deletion strains, locus YKL068W, stronger effect = lower value 0.995 | S. cerevisiae deletion strains, locus YKL085W, strain MDH1 (second series), stronger effect = lower value 0.989 | S. cerevisiae deletion strains, locus YKL085W, strain MDH1, stronger effect = lower value 0.989 | S. cerevisiae deletion strains, locus YKL160W, strain elf1, stronger effect = lower value 0.923 | S. cerevisiae deletion strains, locus YKL190W, strain CNB1, stronger effect = lower value 1.03 | S. cerevisiae deletion strains, locus YKR001C, strain vps1, stronger effect = lower value 0.968 | S. cerevisiae deletion strains, locus YKR026C, strain gcn3, stronger effect = lower value 0.979 | S. cerevisiae deletion strains, locus YKR091W, strain srl3, stronger effect = lower value 0.976 | S. cerevisiae deletion strains, locus YLL001W, strain dnm1, stronger effect = lower value 0.91 | S. cerevisiae deletion strains, locus YLL026W, stronger effect = lower value 0.962 | S. cerevisiae deletion strains, locus YLL041C, strain sdh2, stronger effect = lower value 0.972 | S. cerevisiae deletion strains, locus YLR039C, strain RIC1, stronger effect = lower value 0.978 | S. cerevisiae deletion strains, locus YLR058C, strain SHM2, stronger effect = lower value 0.994 | S. cerevisiae deletion strains, locus YLR102C, strain apc9, stronger effect = lower value 0.993 | S. cerevisiae deletion strains, locus YLR113W, strain HOG1, stronger effect = lower value 0.93 | S. cerevisiae deletion strains, locus YLR221C, strain rsa3, stronger effect = lower value 0.927 | S. cerevisiae deletion strains, locus YLR258W, strain gsy2, stronger effect = lower value 0.984 | S. cerevisiae deletion strains, locus YLR262C, strain YPT6 (second series), stronger effect = lower value 0.881 | S. cerevisiae deletion strains, locus YLR262C, strain YPT6, stronger effect = lower value 0.955 | S. cerevisiae deletion strains, locus YLR268W, strain sec22, stronger effect = lower value 0.988 | S. cerevisiae deletion strains, locus YLR320W, strain mms22, stronger effect = lower value 0.929 | S. cerevisiae deletion strains, locus YLR330W, strain CHS5, stronger effect = lower value 1 | S. cerevisiae deletion strains, locus YLR342W, strain FKS1 (second series), stronger effect = lower value 1 | S. cerevisiae deletion strains, locus YLR342W, strain FKS1, stronger effect = lower value 0.999 | S. cerevisiae deletion strains, locus YLR357W, strain rsc2, stronger effect = lower value 1.04 | S. cerevisiae deletion strains, locus YLR370C, strain arc18, stronger effect = lower value 0.968 | S. cerevisiae deletion strains, locus YLR371W, strain rom2, stronger effect = lower value 0.985 | S. cerevisiae deletion strains, locus YLR384C, strain iki3, stronger effect = lower value 0.97 | S. cerevisiae deletion strains, locus YLR418C, strain cdc73, stronger effect = lower value 0.91 | S. cerevisiae deletion strains, locus YML016C, strain PPZ1, stronger effect = lower value 0.992 | S. cerevisiae deletion strains, locus YML032C, strain rad52, stronger effect = lower value 0.979 | S. cerevisiae deletion strains, locus YML120C, strain ndi1, stronger effect = lower value 0.932 | S. cerevisiae deletion strains, locus YML124C, strain tub3, stronger effect = lower value 0.988 | S. cerevisiae deletion strains, locus YMR058W, strain fet3, stronger effect = lower value 0.952 | S. cerevisiae deletion strains, locus YMR078C, strain ctf18, stronger effect = lower value 0.984 | S. cerevisiae deletion strains, locus YMR125W, strain sto1, stronger effect = lower value 0.991 | S. cerevisiae deletion strains, locus YMR129W, stronger effect = lower value 0.972 | S. cerevisiae deletion strains, locus YMR205C, strain PFK2, stronger effect = lower value 0.918 | S. cerevisiae deletion strains, locus YMR223W, strain ubp8, stronger effect = lower value 0.978 | S. cerevisiae deletion strains, locus YMR231W, strain pep5, stronger effect = lower value 0.97 | S. cerevisiae deletion strains, locus YMR263W, strain SAP30, stronger effect = lower value 0.975 | S. cerevisiae deletion strains, locus YMR307W, strain GAS1, stronger effect = lower value 0.986 | S. cerevisiae deletion strains, locus YNL067W, strain RPL9B, stronger effect = lower value 0.993 | S. cerevisiae deletion strains, locus YNL128W, strain TEP1, stronger effect = lower value 1.01 and 1.02 | S. cerevisiae deletion strains, locus YNL153C, strain GIM3, stronger effect = lower value 1.01 | S. cerevisiae deletion strains, locus YNL183C, strain NPR1, stronger effect = lower value 0.914 | S. cerevisiae deletion strains, locus YNL197C, strain WHI3, stronger effect = lower value 1.1 | S. cerevisiae deletion strains, locus YNL209W, strain ssb2, stronger effect = lower value 0.983 | S. cerevisiae deletion strains, locus YNL224C, strain SQS1, stronger effect = lower value 1 | S. cerevisiae deletion strains, locus YNL233W, strain BNI4, stronger effect = lower value 1.01 | S. cerevisiae deletion strains, locus YNL248C, strain rpa49, stronger effect = lower value 0.99 | S. cerevisiae deletion strains, locus YNL250W, strain rad50, stronger effect = lower value 0.987 | S. cerevisiae deletion strains, locus YNL271C, strain bni1, stronger effect = lower value 0.987 | S. cerevisiae deletion strains, locus YNL298W, strain CLA4, stronger effect = lower value 0.978 | S. cerevisiae deletion strains, locus YNL307C, strain MCK1, stronger effect = lower value 0.912 | S. cerevisiae deletion strains, locus YNL322C, strain KRE1 (second series), stronger effect = lower value 0.976 | S. cerevisiae deletion strains, locus YNL322C, strain KRE1, stronger effect = lower value 1 | S. cerevisiae deletion strains, locus YNR049C, strain mso1, stronger effect = lower value 0.978 | S. cerevisiae deletion strains, locus YNR052C, strain pop2, stronger effect = lower value 0.985 | S. cerevisiae deletion strains, locus YOL006C, strain TOP1, stronger effect = lower value 0.918 | S. cerevisiae deletion strains, locus YOL012C, strain htz1 0.884 | S. cerevisiae deletion strains, locus YOL147C, strain pex11, stronger effect = lower value 0.991 | S. cerevisiae deletion strains, locus YOR001W, strain rrp6, stronger effect = lower value 0.931 | S. cerevisiae deletion strains, locus YOR061W, strain CKA2, stronger effect = lower value 1 | S. cerevisiae deletion strains, locus YOR069W, strain VPS5, stronger effect = lower value 1.01 | S. cerevisiae deletion strains, locus YOR070C, strain gyp1, stronger effect = lower value 0.996 | S. cerevisiae deletion strains, locus YOR080W, strain dia2, stronger effect = lower value 0.969 | S. cerevisiae deletion strains, locus YOR083W, strain WHI5, stronger effect = lower value 0.921 | S. cerevisiae deletion strains, locus YOR106W, strain vam3, stronger effect = lower value 0.888 | S. cerevisiae deletion strains, locus YOR136W, strain idh2, stronger effect = lower value 0.976 | S. cerevisiae deletion strains, locus YOR144C, strain elg1, stronger effect = lower value 0.991 | S. cerevisiae deletion strains, locus YOR184W, strain ser1, stronger effect = lower value 0.963 | S. cerevisiae deletion strains, locus YOR231W, strain MKK1, stronger effect = lower value 0.948 | S. cerevisiae deletion strains, locus YOR265W, strain rbl2, stronger effect = lower value 0.97 | S. cerevisiae deletion strains, locus YOR270C, strain vph1, stronger effect = lower value 0.789 | S. cerevisiae deletion strains, locus YOR290C, strain snf2, stronger effect = lower value 0.983 | S. cerevisiae deletion strains, locus YOR316C, strain cot1, stronger effect = lower value 0.984 | S. cerevisiae deletion strains, locus YPL051W, strain arl3, stronger effect = lower value 0.956 | S. cerevisiae deletion strains, locus YPL055C, strain LGE1, stronger effect = lower value 1.03 | S. cerevisiae deletion strains, locus YPL106C, strain sse1, stronger effect = lower value 1 | S. cerevisiae deletion strains, locus YPL240C, strain hsp82, stronger effect = lower value 0.983 | S. cerevisiae deletion strains, locus YPL241C, strain CIN2, stronger effect = lower value 1.01 | S. cerevisiae deletion strains, locus YPL256C, strain CLN2, stronger effect = lower value 0.908 | S. cerevisiae deletion strains, locus YPR119W, strain clb2, stronger effect = lower value 0.991 | S. cerevisiae deletion strains, locus YPR141C, strain kar3, stronger effect = lower value 0.995 | S. cerevisiae deletion strains, locus YPR163C, strain tif3, stronger effect = lower value 0.992 | S. cerevisiae deletion strains, locus YPR167C, strain met16, stronger effect = lower value 0.989 | S. cerevisiae deletion strains, strain wtn01, stronger effect = lower value 0.977 | S. cerevisiae strains, strain wild type, stronger effect = lower value 1.01
